# According to PubChem BioAssay AID488841 (Sanford-Burnham Center for Chemical Genomics, 2010):
# Screen size: about 1,400 compounds; about 380 (27%) were called active.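 The calls were made as follows: active = mean inhibition above 50% across duplicate retests at 10 µM; inactive = the rest.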 Some of the results follow.
# Experiment: inhibition of NALP1/ASC/caspase-1 reporter signal in yeast, confirmation, NALP1 inhibitor project, S. cerevisiae, luminescence, single concentration (AID 488841);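 also: plate controls were DMSO in galactose medium for no effect and cells in plain SD medium for full effect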
# Details: S. cerevisiae NALP1/ASC/Caspase-1 reporter, beta-gal luminescence; at 10 µM; hits give high values
row,Structure (SMILES),inhibition
1,O=C(COC(=O)/C=C/c1cccs1)Nc1nc(-c2ccccc2)cs1,13.8% (inactive)
2,Clc1ccc(N2CCN(c3cnc4ccccc4n3)CC2)cc1,37.4% (inactive)
3,Cc1nc(N)sc1N=Nc1ccc(Br)cc1,50.6% (active)
4,CSc1ccc(C(=O)C2CCCN(C(=O)c3ccc4c(c3)no[n+]4[O-])C2)cc1 (stereo not drawn),18.6% (inactive)
5,O=C(c1cnn2ccccc12)N1CCc2ccccc21,58% (active)
6,COc1ccc2[nH]c3c(C)c4ccncc4c(C)c3c2c1,94.5% (active)
7,c1ccc2cc(CSCc3nc4ccccc4[nH]3)ccc2c1,42.5% (inactive)
8,c1ccc(-c2c(-c3ccccc3)n(Cc3ccco3)c3ncnc(NCCCn4ccnc4)c23)cc1,38% (inactive)
9,Cc1ccc(C)c(NC(=O)c2ccc(OC(=O)c3ccco3)cc2)c1,36.8% (inactive)
10,Cc1cc(SC#N)cc(C)c1NC(=O)CCl,21.6% (inactive)
11,COc1ccc(N2CCN(CC(=O)NC(=O)NCc3ccco3)CC2)cc1,28.6% (inactive)
12,O=C(COc1ccc(Cl)cc1)Nc1ccc2c(c1)CCC2,39.6% (inactive)
13,CCCCNCCOCCOc1ccccc1-c1ccccc1,44% (inactive)
14,CCOc1nnc(C)c2c(C)n(-c3cccc(Cl)c3)nc12,25.5% (inactive)
15,Cn1cc(CC(=O)Nc2cccc(C#N)c2)c2ccccc21,26.6% (inactive)
16,CC(=O)N1CCCc2cc(S(=O)(=O)N3CCc4ccccc4C3)ccc21,33.2% (inactive)
17,Cc1[nH][nH]c(=O)c1C(c1ccc(-c2ccc(Cl)c(Cl)c2)o1)c1c(C)[nH][nH]c1=O,24.6% (inactive)
18,S=c1[nH]nc(-c2ccco2)n1/N=C/c1cccc(Cl)c1Cl,56% (active)
19,Cc1ccc(/C(COc2ccccc2O)=N\O)cc1,44% (inactive)
20,COc1ccc(CCn2c(C(C)C)nc3c(c(=O)c4ccccc4n3C)c2=O)cc1,25.9% (inactive)
21,O=[N+]([O-])c1cc(S(=O)(=O)N2CCCCCC2)ccc1F,74.7% (active)

row,Structure (SMILES),inhibition
1,CCN(CC)CCN1C(=O)c2ccccc2NC1c1ccc(N(C)C)cc1 (stereo not drawn),25.7% (inactive)
2,COc1ccc(C2=C/C(=C/c3cccnc3)C(=O)O2)cc1OC,40.3% (inactive)
3,CC(C)Cc1nnc(NC(=O)CSc2nc(N)cc(=O)[nH]2)s1,23.4% (inactive)
4,CCOC(=O)c1c(-c2ccccc2)nc2ccccn12,99.4% (active)
5,CN(C)CCNC(=O)COc1ccc(Cl)cc1Cl,25.2% (inactive)
6,C=CCNC(=S)N/N=C(\C)c1ccccn1,57.5% (active)
7,Cc1cccc(/C=N/n2c(-c3cc(-c4ccccc4)n[nH]3)n[nH]c2=S)c1,27.3% (inactive)
8,O=C1C=CC(=O)N1c1ccc(OC(F)F)cc1,59.8% (active)
9,COc1ccc(-c2[nH]ncc2CN2CCC(OCc3ccccn3)CC2)c(F)c1,23.8% (inactive)
10,Cc1sc(NC(=O)c2ccco2)nc1-c1ccccc1,73% (active)
11,Nc1ccc(C(=O)Nc2nc3ccccc3s2)cc1,69.7% (active)
12,CCC(C(=O)OC)n1cnc2scc(-c3ccc(C)c(C)c3)c2c1=O (stereo not drawn),98.8% (active)
13,O=C(Oc1cccc2cccnc12)c1ccc(N2C(=O)C3C4CCC(C4)C3C2=O)cc1 (stereo not drawn),31% (inactive)
14,Clc1ccc(OCCCN2CCCC2)cc1Cl,39.5% (inactive)
15,S=C1SCN(Cc2cccnc2)CN1Cc1cccnc1,76% (active)
16,CCC(=O)N(Cc1cc2c(C)ccc(C)c2[nH]c1=O)C1CCCCC1,27.1% (inactive)
17,Cc1c(-c2nc(N)nc(Nc3ccccc3)n2)oc2ccccc12,37.3% (inactive)
18,Cc1ccc(CC(=O)Nc2ccccc2-c2ccccc2)cc1C,35.9% (inactive)
19,CC(=O)Nc1ccc(C(=O)CSc2nnc(Cc3ccccc3)o2)cc1,11.8% (inactive)
20,CCOC(=O)c1[nH]c2ccc(Br)cc2c1NC(=O)CCN1CCC(C)CC1,32.4% (inactive)
21,O=[N+]([O-])c1ccc2cn(-c3ccccc3)nc2c1,40.4% (inactive)

row,Structure (SMILES),inhibition
1,Cc1ccc(S(=O)(=O)N[C@@H](Cc2ccccc2)C(=O)CCl)cc1,-1.6% (inactive)
2,CCN(CC)c1ccc(/C=C2/SC(=O)N(C(C)C)C2=O)o1,65.5% (active)
3,Cc1cc(N/N=C/c2ccccc2)nc(NCc2ccccc2)n1,58.4% (active)
4,CCOc1ccccc1N/C=C(\C#N)c1nc2ccccc2n1C,12.5% (inactive)
5,COc1ccc(/C=C\c2onc(C)c2S(=O)(=O)N2CCC(C(=O)NCc3ccco3)CC2)cc1,41.2% (inactive)
6,C/C(=N\NC(=O)c1csc(C)c1C)c1ccc(Cl)s1,40.9% (inactive)
7,CN(C)CCCN(C(=O)c1ccc2c(c1)CCCC2)c1nc2ccc(F)cc2s1,64.8% (active)
8,COC(=O)/C=C\C(=O)Nc1cccc([N+](=O)[O-])c1,51.5% (active)
9,Cc1cccc(/C(N)=N/OC(=O)c2ccc(Cl)cc2Cl)c1,21.6% (inactive)
10,Cc1cccc(OC(=O)c2cn(C)nc2C(F)(F)F)c1C,43.7% (inactive)
11,Cc1ccc(C(=O)/C=C/c2cn(CC(O)CN3CCOCC3)c3ccccc23)cc1 (stereo not drawn),39.7% (inactive)
12,Cc1ccc2nc(-c3ccc(NC(=O)CN(c4ccccc4C)S(C)(=O)=O)cc3)sc2c1,37.2% (inactive)
13,COc1ccc(OCCCC(=O)NCC(C)C)cc1,32.4% (inactive)
14,O=C(NNC(=O)c1ccc(-c2ccccc2)cc1)Nc1ccc(F)cc1F,20.4% (inactive)
15,O=C(Nc1ccc(-c2nc3ccccc3s2)cc1)C1=COCCO1,25.9% (inactive)
16,S=C(NCCCc1ccccc1)Nc1ccc(Cl)cc1,86.3% (active)
17,C#C[C@]1(O)CC[C@H]2[C@@H]3CCC4=C(CCC(=O)C4)[C@H]3CC[C@@]21C,59.2% (active)
18,Cn1cnc([N+](=O)[O-])c1S(=O)(=O)c1ccc(Cl)cc1,46.9% (inactive)
19,CN1CCc2cccc3c2[C@@H]1Cc1ccc(O)c(O)c1-3,71.3% (active)
20,CCc1oc2ccccc2c1C(=O)CCN1CCCCC1,37.6% (inactive)
21,O=C(Oc1ccc(/C=N/NC(=O)c2ccccc2O)cc1)c1ccccc1,30.9% (inactive)
